Rows were chosen to be rich in hits. Some 21% of all compounds tested hit in one or more screens of this group.
Pf growth 48h: Primary qHTS for delayed death inhibitors of the malarial parasite plastid, 48 hour incubation | P. falciparum luciferase growth in erythrocytes, 48 h | Potency, µM (series often up to 28.7 µM), inactives show top-dose activity change, negative = inhibition, actives largely listed as inhibitors | hit rate 5.9% among 310,000 | AID 504832, 2011; note: potency is the fitted concentration of half-maximal effect; % is set by controls: 0 for no effect and ±100 for the full control effect
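Cell-based growth assay: transgenic P. falciparum expressing firefly luciferase, cultured in red cells within RPMI 1640 containing 0.5% w/v Albumax, 24 mM bicarbonate and gentamycin. A drop in luciferase activity indicates inhibition.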
Cycloheximide cs: Cycloheximide Counterscreen for Small Molecule Inhibitors of Shiga Toxin; cell reporter, cycloheximide protein synthesis inhibition counterscreen; max response, %; hit rate 12% among 300,000; in the data active = max response mostly above about 13%, no sharp cut-off; inactive = mostly below about 14%; note: read at 38.3 µM for the half of the compounds with a filed dose; 0% is about no effect
Pf growth 96h: Primary qHTS for delayed death inhibitors of the malarial parasite plastid, 96 hour incubation | P. falciparum luciferase reporter growth, 96 h | Potency, µM (highest dose often 28.7 µM), inactives show at the highest dose activity change, negative = inhibition, usual class: inhibitors | hit rate 6.9% among 320,000 | AID 504834, 2011; note: potency is the fitted concentration of half-maximal effect; % is set by controls: 0 for no effect and ±100 for the full control effect
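Infected RBCs, 2% Hct / 0.05% parasitemia final; luciferase-reporter P. falciparum; cpd 96 h, 37 C, 5% CO2; luciferase detection reagent; luminescence.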
HCV inhibitor: qHTS Assay for Inhibitors of Hepatitis C Virus (HCV). Huh7.5.1 HCVcc-Cre infection, luciferase reporter, 44 h. Potency, µM (series often up to 41.8 µM), inactives show top-dose activity change, negative = inhibition, most hits filed as inhibitors. hit rate 3.4% among 340,000; note: potency is the fitted concentration of half-maximal effect; % is set by controls: 0 for no effect and ±100 for the full control effect
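Infectious HCVcc-Cre (~0.5 moi) was added to cells just after compound, with cells seeded 4 h earlier at 1,000 per well. Luciferase activity after 44 h culture reported infection; substrate was incubated 15 min at room temperature before reading.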
Shiga inhibitor: A qHTS for Small Molecule Inhibitors of Shiga Toxin | Vero cells, Shiga toxin protein synthesis inhibition reporter | inhibition, % at 38.7 µM | hit rate 9.2% among 290,000 | AID 2315, 2010; in the data active = inhibition mostly above about 28%, no sharp cut-off; inactive = mostly below about 43%; note: 0% is about no effect
AMA1 RON2 block: qHTS for Inhibitors of AMA1-RON; Towards Development of Antimalarial Drug Lead: Primary Screen; AlphaScreen AMA1-biotinylated RON2 peptide binding; Plasmodium falciparum AMA1 (3D7) - RON2 peptide interaction; AID 720542, 2013; hit rate 0.2% among 360,000; Potency, µM (top dose mostly 58.2 µM), inactives show at the highest dose activity change, negative = inhibition, most hits filed as inhibitors;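 note: potency is the fitted concentration of half-maximal effect; 0% = vehicle wells and -100% = peptide control; nearly all actives have a fitted effect of over 45% in size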
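AMA1 (3D7) with his tag at 25 nM final met compounds first, then biotinylated RON2 peptide at 25 nM; detection used donor plus acceptor beads, 10 µg/mL apiece, read by AlphaScreen after 30 min at room temperature.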
* = called active by the depositor; [ ] = remark or other dose. Unless noted, calls come from the whole dose curve; as a rule, active = well fitted curve in the direction sought with a large enough effect; inconclusive = small, poorly fitted or top-dose-only effect, or another doubt; inactive = no such curve, though single readings can be large; an effect the other way counts as inactive or inconclusive.

Cc1ccc(NC(=O)CN(C)S(=O)(=O)c2ccc(Cl)s2)c(O)c1 was read as Pf growth 48h 45%, Pf growth 96h 123%, HCV inhibitor -11% and AMA1 RON2 block 0%.
For CC(NC(=O)C1CCN(Cc2ccc(Oc3ccccc3)cc2)CC1)c1cccc2ccccc12 (centres undefined) the results were AMA1 RON2 block -21%.
Screening COC(=O)C1C(=O)c2c([nH]c(C(=O)OC3CCCC3)c2C)CC1C (centres undefined) returned Pf growth 48h 26%, Cycloheximide cs 47*, HCV inhibitor inconclusive, Shiga inhibitor 49 and AMA1 RON2 block 9%.
`O=S1(=O)C=C(SCCN2CCCCC2)c2ccccc21` gave Pf growth 48h -27%, Cycloheximide cs 26*, Pf growth 96h 5%, HCV inhibitor -21%, Shiga inhibitor 37* and AMA1 RON2 block 9%.
Cc1cnc(NC(=O)Cc2ccc(Br)cc2)s1 was read as Pf growth 48h 4%, Cycloheximide cs 2, Pf growth 96h inconclusive, HCV inhibitor -7%, Shiga inhibitor 2 and AMA1 RON2 block -4%.
`CCn1nc(C)c(NC(=O)CCCSc2nc(-c3ccco3)cc(C(F)(F)F)n2)c1C` gave Pf growth 48h inconclusive, Cycloheximide cs -5, Pf growth 96h 38%, HCV inhibitor 2µM*, Shiga inhibitor -2 and AMA1 RON2 block 3%.
`CN(C)c1nnnn1-c1cccc(Oc2ncc(C(F)(F)F)cc2Cl)c1` gave Pf growth 48h -10%, Cycloheximide cs -3, Pf growth 96h -8%, HCV inhibitor inconclusive, Shiga inhibitor -4 and AMA1 RON2 block 4%.
For O=C(c1cccc(F)c1F)N1CCCc2ccccc21 the results were Pf growth 48h inconclusive, Cycloheximide cs 6, Pf growth 96h 118%, HCV inhibitor -6% and AMA1 RON2 block 2%.
`COc1ccc(N2CCN(CCN3C(=O)c4ccccc4C3=O)CC2)cc1` gave Pf growth 48h 43%, Cycloheximide cs -4, Pf growth 96h 23%, HCV inhibitor 12%, Shiga inhibitor 1 and AMA1 RON2 block 8%.
For NS(=O)(=O)c1ccc(N2N=C(c3ccccc3)CC2c2ccccc2)cc1 (centres undefined) the results were Pf growth 48h -24%, Cycloheximide cs -7, Pf growth 96h 9.3µM*, HCV inhibitor inconclusive, Shiga inhibitor -11 and AMA1 RON2 block -9%[2.32 µM].
For Cc1ccc(Nc2nc(N)nc(CSC(=S)N3CCOCC3)n2)c(C)c1 the results were Pf growth 48h 63%, Cycloheximide cs 34*, Pf growth 96h 101%, HCV inhibitor -3%, Shiga inhibitor 72* and AMA1 RON2 block -3%.
O=C(c1cc(-c2ccc(O)cc2)on1)N1CCCC1 was read as Pf growth 48h 164%, Cycloheximide cs 37*, Pf growth 96h 20%, HCV inhibitor -2%, Shiga inhibitor 97* and AMA1 RON2 block -4%.
O=C(Nc1cccnc1Cl)c1cc2ccccc2o1 was read as Cycloheximide cs 38*, Pf growth 96h 314%, HCV inhibitor 11%, Shiga inhibitor 66* and AMA1 RON2 block 0%.
CCc1ccc2[nH]c(=O)c(CN(Cc3nnnn3C3CCCC3)C3CCCCC3)cc2c1 was read as Pf growth 48h 8.3µM*, Cycloheximide cs -2, Pf growth 96h 1%, HCV inhibitor -23%, Shiga inhibitor -14 and AMA1 RON2 block -9%.
`c1ccc(CN2CCN(c3cnc4ccccc4n3)CC2)cc1` gave Cycloheximide cs 52*, Pf growth 96h 71%, HCV inhibitor inconclusive, Shiga inhibitor 131* and AMA1 RON2 block 17%.
For Cc1ccc2nc(-c3ccc(NC(=O)C4CCCO4)cc3)[nH]c2c1 (centres undefined) the results were Cycloheximide cs 55*, Pf growth 96h -74%, HCV inhibitor -26%, Shiga inhibitor 44 and AMA1 RON2 block -3%.
For CCOc1cc(/C=N/NC(=O)CN2CCCCC2)ccc1OCc1ccc(Cl)cc1 the results were Pf growth 48h 0%, Cycloheximide cs -1, Pf growth 96h 33%, HCV inhibitor 9%, Shiga inhibitor -10 and AMA1 RON2 block 9%.
CCOC(=O)C1CCN(C(=O)c2cn(C)c(=O)c3cc(OC)c(OC)cc23)CC1 was read as Pf growth 48h -8%, Cycloheximide cs -5, Pf growth 96h -4%, HCV inhibitor 0%, Shiga inhibitor -8 and AMA1 RON2 block 3%.
C=CCn1c(SCC(=O)N2CCN(c3ccccc3)CC2)nc2c([nH]c3ccccc32)c1=O was read as Pf growth 48h 104%, Cycloheximide cs -1, Pf growth 96h -8%, HCV inhibitor inconclusive, Shiga inhibitor 6 and AMA1 RON2 block -10%.
`COc1cc(-c2cc(C(=O)Nc3ccc(S(N)(=O)=O)cc3)c3ccccc3n2)cc(OC)c1OC` gave Pf growth 48h inconclusive, Cycloheximide cs -1, Pf growth 96h inconclusive, HCV inhibitor inconclusive, Shiga inhibitor -5 and AMA1 RON2 block -3%.
CCC(CC)C(=O)Nc1nnc(CCc2ccccc2)s1 was read as Pf growth 48h -6%, Cycloheximide cs 9, Pf growth 96h -28%, HCV inhibitor 2%, Shiga inhibitor -1 and AMA1 RON2 block -17%.
Screening COc1ccc(-c2c(-c3ccc(OCC(=O)NN)cc3O)n[nH]c2C)cc1 returned Pf growth 48h inconclusive, Cycloheximide cs -2, Pf growth 96h 9.3µM*, HCV inhibitor -16%, Shiga inhibitor -11 and AMA1 RON2 block 59%.
Screening CN1C2=C(C(=O)CC(C)(C)C2)C(c2cccs2)C2=C1CC(C)(C)CC2=O returned HCV inhibitor -20% and AMA1 RON2 block -5%.
Screening CCCC(=O)Nc1nc(C)c(-c2csc(Nc3cc(OC)ccc3OC)n2)s1 returned Pf growth 48h inconclusive, Cycloheximide cs 0, Pf growth 96h inconclusive, HCV inhibitor inconclusive, Shiga inhibitor -7 and AMA1 RON2 block 29%.

Screening data deposited in PubChem by National Center for Advancing Translational Sciences (NCATS).
